Among the data in PubChem BioAssay AID1010 (Sanford-Burnham Center for Chemical Genomics, 2008) are relative survival (cellular ATP) values, retold here.

Molecules are shown by their SMILES. The campaign covered roughly 48,000 compounds. About 160 (0.33%) were called active. The entries come from a sample that favours actives as a whole. Values without a mark were called inactive.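 The calls were made as follows: active = survival measured by cellular ATP above 50% at 15 µg/ml in the first screen; inactive = the rest.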

A short description of this assay: protection against thapsigargin ER stress killing – CSM14.1 cells, ATP luminescence, primary screen (AID 1010).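 Also: cell death triggered by about 15 µM thapsigargin; ATP read 24 h after thapsigargin was added; plate controls were thapsigargin with DMSO for no effect and DMSO without thapsigargin for full effect.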 The note with it: CSM14.1 thapsigargin ER stress survival, active compounds read high, screened at 15 µg/mL (by protocol).
Turning to `O=C(O)CCCNC(=O)c1ccccc1NC(=O)c1ccccc1`, the relative survival (cellular ATP) was 7.8%.

Consider `C/C(CC(=O)Nc1ccc(Nc2ccccc2)cc1)=N\NC(=O)c1ccccc1C`, for which the relative survival (cellular ATP) was 16.5%.

As to `Cn1cc(/C=C2/SC(=S)N(c3ccccc3)C2=O)c2ccccc21`, the relative survival (cellular ATP) is 6.8%.

In the case of `CCOC(=O)C1=NN(C(=O)c2ccc(Cl)cc2)C(O)(C(C)(C)C)C1` (stereo not given), the relative survival (cellular ATP) is 11.8%.

`CC(C)=N/N=C1/NC(=O)C(CC(=O)Nc2ccc(C)c(C)c2)S1` (stereo not given): the relative survival (cellular ATP) was 2%.

Consider `COc1cc(C2Nc3ccc(C(=O)c4ccccc4)cc3NC3=C2C(=O)CCC3)cc(OC)c1OC` (stereo not given), for which the relative survival (cellular ATP) was -2.2%.

As to `O=C(O)c1cc(-c2ccc(/C=N/Nc3ccc(Cl)c(Cl)c3)o2)ccc1Cl`, the relative survival (cellular ATP) is -2.2%.

Take `O=c1nc2cc3[nH]c4c(=O)c5ccccc5c4[nH]c3cc2n1`: the relative survival (cellular ATP) was 12.2%.

Regarding `NS(=O)(=O)c1ccc(CCNC(=O)c2cccs2)cc1`, the relative survival (cellular ATP) is -2.4%.

Consider `Cc1ccc(N(Cc2c(O)ccc3ccccc23)C(=O)c2cccc([N+](=O)[O-])c2)cc1`, for which the relative survival (cellular ATP) was -2.5%.

For `CCCN1C(=O)c2ccccc2NC1c1ccc(O)c(OC)c1` (stereo not given), the relative survival (cellular ATP) was -2.6%.

Regarding `COC(=O)c1ccc(C2Nc3ccccc3NC3=C2C(=O)CC(c2ccccc2)C3)cc1` (stereo not given), the relative survival (cellular ATP) is 3.7%.

In the case of `COc1ccc(C2CC(=O)C3=C(C2)Nc2ccccc2NC3c2cc3c(cc2[N+](=O)[O-])OCO3)cc1` (stereo not given), the relative survival (cellular ATP) was -4.3%.

Take `COc1cc(/C=N/n2cnnc2)cc(Br)c1OCCOc1ccc(C(C)(C)C)cc1`: the relative survival (cellular ATP) was 6.5%.

Take `O=[N+]([O-])c1ccc(C2Nc3ccc(Br)cc3C3C=CCC32)cc1` (stereo not given): the relative survival (cellular ATP) is 6.4%.

`COc1ccc(NC2SC(=O)NC2=O)cc1` (stereo not given): the relative survival (cellular ATP) is 11.7%.

With `NNC(=O)c1n[nH]c2c1CCCCCCCCCC2`, the relative survival (cellular ATP) is -1.8%.

Turning to `O=C(CNC(=O)C(c1ccccc1)c1ccccc1)N/N=C/c1cn[nH]c1-c1ccccc1`, the relative survival (cellular ATP) was 49.7%.

`COc1ccccc1CC(=O)Nc1ccc(F)cc1F`: the relative survival (cellular ATP) is 6.1%.

In the case of `O=C(NNC(=O)c1cc(NC(=O)c2ccc([N+](=O)[O-])cc2)cc(C(=O)NNC(=O)c2ccccc2)c1)c1ccccc1`, the relative survival (cellular ATP) is 10%.

Regarding `COc1ccc(C2CC(C(F)(F)F)n3nc(C(=O)NCCc4ccccc4)c(Cl)c3N2)cc1OC` (stereo not given), the relative survival (cellular ATP) was 2.7%.

For `CCOC(=O)CCc1c(C)nc2c(C)c(-c3ccc(C)cc3)[nH]n2c1=O`, the relative survival (cellular ATP) was 8.2%.

On to `Cc1c(OCC(=O)N(C)C)ccc2c3c(c(=O)oc12)CCCC3`, for which the relative survival (cellular ATP) was 4.4%.

Regarding `COC(=O)C1=CNC=C(C(=O)OC)C1c1cc(C)ccc1C`, the relative survival (cellular ATP) is 10%.

`CCOCCOCCN1C(=O)c2ccccc2C1=O`: the relative survival (cellular ATP) is 6.5%.

On to `COc1ccc(C(=O)Nc2sc3c(c2C(N)=O)CCCC3)cc1`, for which the relative survival (cellular ATP) was 13.7%.

For `Cc1cccc(C)c1OCC(=O)Nc1sc2c(c1C(N)=O)CCC2`, the relative survival (cellular ATP) was 10.1%.

For the compound `CCOc1cc(C=O)cc(I)c1OC(C)C`, the relative survival (cellular ATP) is 0.3%.

With `CCOc1c(Br)cc(/C=C2/C(=O)NN(c3ccccc3)C2=O)cc1OC`, the relative survival (cellular ATP) is 5%.

As for `CC1=C(C#N)c2nc(N)c(C#N)c(C)c2/C1=C/c1ccc(-c2cccc(Cl)c2Cl)o1`, the relative survival (cellular ATP) is -6.8%.

Turning to `CN(C)CCOC(=O)CCN1C(=O)/C(=C/c2ccc(Cl)cc2Cl)SC1=S`, the relative survival (cellular ATP) was -20.4%.

With `CCOc1ccc(/C=N/N2CCN(c3ccccc3OC)CC2)cc1OC`, the relative survival (cellular ATP) was 5.2%.

For `Cn1nc(-c2ccc(Br)cc2)cc1N`, the relative survival (cellular ATP) was -2.2%.

As to `O=c1[nH]c(=O)n(-c2ccc(Cl)cc2)c(O)c1/C=C1/C=CC=N1`, the relative survival (cellular ATP) was 64.8% (active).

Consider `CCN1C(=O)/C(=C/c2ccc(NC(=O)c3ccc4ncccc4c3)cc2)SC1=S`, for which the relative survival (cellular ATP) is 8.8%.

For `O=C(NCc1ccncc1)c1cccc([N+](=O)[O-])c1`, the relative survival (cellular ATP) was 2.2%.

On to `COc1cc(OC)cc(C(=O)Nc2cccc(S(N)(=O)=O)c2)c1`, for which the relative survival (cellular ATP) is -2.7%.

Turning to `CCOc1cccc(-c2cc(C(=O)N3CCCCCC3)c3ccccc3n2)c1`, the relative survival (cellular ATP) is 3.9%.

Turning to `O=C(CCN1C(=O)c2cccc3cccc(c23)C1=O)OCCCc1ccncc1`, the relative survival (cellular ATP) is 5.7%.

Consider `COc1ccccc1/C=C1/SC(=S)N(CCC(=O)N2c3ccccc3Sc3ccc(Cl)cc32)C1=O`, for which the relative survival (cellular ATP) is 10%.

As for `CC(=O)Nc1ccc(S(=O)(=O)Nc2ccc(Br)c(Cl)c2)cc1`, the relative survival (cellular ATP) was 5.8%.

With `O=C1CCCC2=C1C(c1ccc(Cl)cc1)Nc1ccc(C(=O)c3ccccc3)cc1N2` (stereo not given), the relative survival (cellular ATP) was 72.5% (active).

Consider `CC(=O)Nc1ccc(C(=O)N2CCN(c3ccccc3)CC2)cc1`, for which the relative survival (cellular ATP) is -6.3%.

For `Cc1c(C(=O)Nc2ccc(NC(=O)c3ccc(C(C)(C)C)cc3)cc2)cccc1[N+](=O)[O-]`, the relative survival (cellular ATP) was 0.1%.

Regarding `Cc1nnc(N2C(=O)c3ccc(-c4nc5ccccc5c(=O)o4)cc3C2=O)s1`, the relative survival (cellular ATP) was 5.9%.

In the case of `O=C(NC(NC(=S)N1CCOCC1)C(Cl)(Cl)Cl)c1cccc([N+](=O)[O-])c1` (stereo not given), the relative survival (cellular ATP) was 0.9%.

With `Cc1cc(Cl)ccc1NC(=O)CCc1ccccc1`, the relative survival (cellular ATP) is 5.6%.

Regarding `COc1ccc(-c2cc(C(=O)Nc3c(C)cccc3C)c3ccccc3n2)cc1`, the relative survival (cellular ATP) was 0.1%.

Consider `O=S(=O)(/N=C/c1ccccc1)c1cccs1`, for which the relative survival (cellular ATP) is 1.2%.

For the compound `COC(=O)C1=C(C)NC2=C(C(=O)CC(c3ccc(OC)c(OC)c3)C2)C1c1ccccc1OCc1ccccc1` (stereo not given), the relative survival (cellular ATP) was 60.6% (active).

For the compound `O=C(NC(CO)(CO)CO)c1cccc(-c2ccc(O)cc2)c1`, the relative survival (cellular ATP) is -1.2%.

Turning to `CCOC(=O)C(=Cc1ccc(-c2cccc(Cl)c2Cl)o1)C(=O)OCC`, the relative survival (cellular ATP) was 5.9%.

In the case of `C/C(CC(=O)Nc1cccc2ccccc12)=N\NC(=O)c1ccoc1C`, the relative survival (cellular ATP) was 5.7%.

For the compound `CS(=O)(=O)N1CCN(Cc2ccc(Br)cc2)CC1`, the relative survival (cellular ATP) was -1.6%.

Turning to `CONC(=O)c1ccc(C(=O)c2cc(OC)ccc2OC)cc1`, the relative survival (cellular ATP) was 6.5%.

For `NC1=NC(=O)/C(=C/c2ccc(OCc3cccc4ccccc34)cc2)S1`, the relative survival (cellular ATP) is 2.9%.

Take `Clc1ccc(/C=N\N2CCN(C(c3ccccc3)c3ccccc3)CC2)cc1`: the relative survival (cellular ATP) was 9.1%.

Regarding `COc1cc(OC)c(C2NC(=S)NC(C)=C2C(=O)Nc2ccc(Cl)cc2)cc1OC` (stereo not given), the relative survival (cellular ATP) is 7.2%.

`COc1ccc(C2CC(=O)C3=C(C2)Nc2ccccc2NC3c2ccc(SC)cc2)cc1` (stereo not given): the relative survival (cellular ATP) is 7.4%.

`CCn1c(C(O)c2cc(OC)ccc2OC)nc2ccccc21` (stereo not given): the relative survival (cellular ATP) is 1.7%.

For `COc1ccc(C2/C(=C(\O)c3ccccc3)C(=O)C(=O)N2CCCCCC(=O)O)c(OC)c1` (stereo not given), the relative survival (cellular ATP) is -3.4%.

Turning to `COc1ccc(CN2CCN(C(=O)c3cccc(Cl)c3)CC2)cc1OC`, the relative survival (cellular ATP) was 2.9%.

On to `COCCCN1C(=O)c2cccc3cccc(c23)C1=O`, for which the relative survival (cellular ATP) is 0.8%.

As for `CC(=O)c1ccc(NC(=S)NC(NC(=O)N(C)C)C(Cl)(Cl)Cl)cc1` (stereo not given), the relative survival (cellular ATP) is -1.5%.

Regarding `COc1ccc(NC(=O)c2cccc(N3C(=O)c4ccc(C(=O)Nc5ccc(OC)cc5)cc4C3=O)c2)cc1`, the relative survival (cellular ATP) was 0.4%.
